Bioassay records deposited in PubChem BioAssay by National Center for Advancing Translational Sciences (NCATS).
Only some compounds are listed: those with a hit (about 19% of all), similar ones and a draw of the others.
TDP1 cell CPT: growth inhibition of DT40 Tdp1-/-;hTDP1 cells with camptothecin (screen for TDP1 inhibitors) | chicken DT40 Tdp1-/-;hTDP1 cells + 20 nM CPT, ATP luminescence, 48 h | Potency, µM (highest dose often 46.2 µM), actives largely listed as inhibitors | actives 12% (n = 420,000); also: nearly all actives have a fitted effect of over 55% in size
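Cell growth measured by CellTiter-Glo luminescence after a minimum 48 h, 37 C compound exposure with 20 nM CPT in Tdp1-knockout DT40 cells stably expressing hTDP1, seeded 400/well; qHTS titration format.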
HT1080 IDH1KD tx: HT-1080 IDH1 knockdown cell toxicity (counter line) | actives 2% (n = 360,000) | Potency, µM (series often up to 46.1 µM), actives largely listed as cytotoxic | AID 686971 | HT-1080 IDH1 knockdown viability, ATP luminescence, 48 h
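Luminescent ATP read-out (CellTiter-Glo, 10 min at room temperature) after 48 h compound exposure at 37 °C gave viability of IDH1-knockdown HT-1080 cells. Activity was normalised to DMSO and cell-free wells, then fitted as concentration-response curves.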
HT1080NT lethal: kills 2HG-producing HT-1080-NT fibrosarcoma cells | HT-1080-NT fibrosarcoma viability, CellTiter-Glo ATP luminescence, 48 h | Potency, µM (series often up to 46.1 µM), actives largely listed as cytotoxic | actives 1.6% (n = 360,000) | AID 686970;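 also: NT is the 2HG producing partner of a matched IDH1 knockdown line; nearly all actives have a fitted effect of over 55% in size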
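750 cells/well, RPMI + 5% FBS; 2 h settle, compound pin-transfer, 48 h at 37 degrees C. CellTiter-Glo 10 min RT, luminescence. Normalized to DMSO and media-only wells.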
IL-1B inflam inh: inflammasome signaling inhibition, IL-1 beta readout | actives 4.7% (n = 360,000) | activity change, % at 57.5 µM | THP-1 LPS/ATP IL-1B secretion, AlphaLISA, 16 h; stronger effect = lower value | AID 743279; in the data active = activity change below about -50%; inconclusive = mostly about -30% to -49%
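Secreted IL-1B measured by AlphaLISA bead assay after 16 h compound exposure of THP-1 cells; compounds (final up to 57.5 uM) added 1 h before LPS (250 ng/mL) and ATP (1.25 mM) stimulation; lower signal means less secretion.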
DT40 TDP1 no CPT: qHTS for Inhibitors of human tyrosyl-DNA phosphodiesterase 1 (TDP1): qHTS in cells in absence of CPT. actives 15% (n = 420,000). Potency, µM (top dose mostly 46.2 µM), most hits filed as inhibitors. DT40 Tdp1-/- hTDP1 cells, no CPT, ATP luminescence, 48 h; also: nearly all actives have a fitted effect of over 55% in size
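Cells were dispensed at 400 per well, compounds added by pin tool, plates incubated ≥48 hr at 37 °C, then CellTiter-Glo added for 30 min at room temperature before luminescence reading. Line: DT40 Tdp1-/- complemented with hTDP1; camptothecin omitted.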
Hits are given with their value; – = inactive; ? = inconclusive; · = no result shown; [ ] = dose if it differs, or a comment. Unless noted, calls follow the shape of the dose curve; as a rule, active = well fitted curve in the direction sought with a large enough effect; inconclusive = small, poorly fitted or top-dose-only effect, or another doubt; inactive = no such curve, though single readings can be large; an effect the other way counts as inactive or inconclusive.

SMILES	TDP1 cell CPT	HT1080 IDH1KD tx	HT1080NT lethal	IL-1B inflam inh	DT40 TDP1 no CPT
COc1cccc(NC(=O)N(Cc2cc3cc(C)cc(C)c3[nH]c2=O)CC2COCCO2)c1 (configuration not stated)	?	–	–	?	?
CC(C)C(=O)N1CCC1(C)C(=O)Nc1ccc2[nH]ccc2c1 (configuration not stated)	–	–	–	–	–
COc1cc(C(=O)OCC(C)=O)ccc1OCc1c(C)noc1C	?	18µM	?	–	?
COc1ccccc1C/C(N)=N/OC(=O)c1ccc2c(c1)OCO2	?	–	?	–	?
CC1(C)C(=O)C=CC(=O)C(C)(C)C(=O)C=CC(=O)C(C)(C)C2=CC=C(O2)C(C)(C)C(=O)C=CC1=O	0.82µM	?	–	-97	0.82µM
O=C(Nc1ccc(N2CCOCC2)c(S(=O)(=O)Nc2ccccc2Cl)c1)c1ccc(=O)[nH]n1	?	–	–	–	16µM
O=C(Nc1ccccc1Cl)c1cc(C2CCCCN2C(=O)CCCc2ccccc2)on1 (configuration not stated)	29µM	–	–	–	23µM
Cc1ccc([N+](=O)[O-])cc1N=Nc1c(-c2ccc([N+](=O)[O-])cc2)[nH]n(C(N)=S)c1=O	8.2µM	?	?	?	2.9µM
C=CCn1c(SCC(=O)N2CCOCC2)nc2c([nH]c3ccccc32)c1=O	?	–	–	–	?
c1csc(-c2nc3ccccc3[nH]2)c1	–	–	–	–	–
CCOc1cccc(-c2c(C(=O)N/N=C(\C)c3ccccn3)nnn2-c2nonc2N)c1	2.3µM	?	?	–	1.6µM
CC(C)N1CN(c2ccccc2)C(=S)N(c2ccccc2)C1	?	–	–	–	23.1µM
Cc1ccccc1CNC(=O)C(=O)NCC(c1cccs1)S(=O)(=O)c1ccc(Cl)cc1 (configuration not stated)	?	·	·	·	23.1µM
CC1(C(=O)NS(=O)(=O)c2cccc(OC(F)F)c2)CCN1C(=O)c1ccco1 (configuration not stated)	–	–	–	–	–
O=C(O)C1CCCCC1C(=O)NCCc1cccc(Cl)c1 (configuration not stated)	–	–	–	–	–
Cc1cc(C)cc(OCC(O)CN2CCC(CN3C(=O)c4cccc5cccc(c45)C3=O)CC2)c1 (configuration not stated)	15µM	18µM	18µM	-81	?
N#Cc1c(C(F)(F)F)cc(-c2ccccc2)nc1SCC(=O)Nc1sc2c(c1C#N)CCC2	13µM	–	–	–	10µM
CCOC(=O)C(C)Oc1cccc2c(=O)n(CC(=O)NCc3ccccc3)ccc12 (configuration not stated)	0.581µM	0.517µM	0.517µM	-98.2	0.92µM
CCn1cc(C(=O)OCC(=O)OC2CC(C)CCC2C(C)C)c(=O)c2ccc(C)nc21 (configuration not stated)	18µM	?	?	–	?
CCN(c1ccccc1)S(=O)(=O)c1ccc(NC(=O)c2nc(S(C)(=O)=O)ncc2Cl)cc1	1.16µM	16.4µM	18.4µM	-96.8	1.03µM
Cc1ccc(C2=NN=C(NC(=O)C(F)(F)F)SC2)cc1	–	–	–	-81.9	–
Cc1ccc(CN(Cc2ccco2)C(=O)c2ccco2)cc1	?	–	–	–	–
CC1(C)Cc2ccccc2C(c2cc3ccccc3oc2=O)=N1	?	?	21µM	–	?
COC(=O)/C=C/c1ccc(OC(=O)c2ccncc2)cc1	–	–	–	–	–
CN(Cc1ccccc1)C(=O)c1ccc(NC(=O)C2=CSCCO2)cc1	–	–	–	–	–
Cc1cc(N2CCN(C)CC2)nc2ccc(NC(=O)c3ccc4c(c3)OCO4)cc12	–	?	?	-54.2	–
COc1ccc(-c2csc(Nc3ccc(Oc4ccccc4)cc3)n2)cc1	18µM	13µM	?	–	16µM
C=CCc1cc(C=Nc2ccc(N3CCOCC3)cc2)cc(OCC)c1O	–	–	–	–	16µM
